The whole screen tested about 360,000 compounds, of which about 9,100 (2.5%) were called active. Inconclusive results (about 4%) are left out. Rule as the data show it: active = max response below about -50%; inconclusive = no clear call, values can overlap the other calls; inactive = above that. Only a selection was taken, and actives are over-represented in it overall.
% is scaled to controls: 0 for no effect and ±100 for the full control effect.

Chain of D(3) dopamine receptor (Homo sapiens) (P35462 whole entry, looked up): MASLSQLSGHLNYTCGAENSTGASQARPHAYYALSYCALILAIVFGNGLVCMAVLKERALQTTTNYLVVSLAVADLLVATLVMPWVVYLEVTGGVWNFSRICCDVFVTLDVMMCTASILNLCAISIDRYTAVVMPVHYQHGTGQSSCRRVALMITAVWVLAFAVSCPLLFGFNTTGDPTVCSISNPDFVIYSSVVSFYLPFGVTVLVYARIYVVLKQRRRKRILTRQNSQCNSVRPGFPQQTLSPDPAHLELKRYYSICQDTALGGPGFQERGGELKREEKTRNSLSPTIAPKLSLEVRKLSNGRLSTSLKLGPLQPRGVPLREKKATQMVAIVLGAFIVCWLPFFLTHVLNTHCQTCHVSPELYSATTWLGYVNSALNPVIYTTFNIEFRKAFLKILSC

The assay deals with D(3) dopamine receptor (Homo sapiens) (UniProt P35462). Briefly: qHTS of D3 Dopamine Receptor Antagonist: qHTS. The settings on record: D3R cells, DiscoveRx beta-arrestin luminescence, antagonist mode; stronger effect = lower value. The method in brief:
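Cells expressing the human receptor were seeded at 1500 cells/well, incubated overnight at 37 degrees C in 5% CO2, then exposed to library compounds with dopamine controls for 90 minutes at 37 degrees C before luminescent detection.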
In general terms: In qHTS, concentration-response curves come from the screen itself.
As for `CC(=O)Nc1ccc(CN2CCN(Cc3ccc(F)c(F)c3)C(CCO)C2)cc1` (configuration not stated), the max response, negative = inhibition is 7.18% (inactive).

In the case of `CC(C)Nc1nc(NCCOc2ccccc2Cl)c2sccc2n1`, the max response, negative = inhibition is 0% (inactive).

For `CNC(=O)C1CN(C(=O)c2cccc(S(=O)(=O)N3CCc4ccccc43)c2)c2ccccc2O1` (configuration not stated), the max response, negative = inhibition is -27.2% (inactive).

As to `O=C(CCN1CCCCC1)Nc1ccc(F)c(F)c1`, the max response, negative = inhibition is 15.9% (inactive).

In the case of `COCCN1C(=O)N[C@@H](CCc2ccccc2)[C@H](C(C)=O)[C@H]1C`, the max response, negative = inhibition is 2.91% (inactive).

With `c1ccc2cc(OCCN3CCCC3)ccc2c1`, the max response, negative = inhibition was -61.2% (active).

Consider `Cc1ccc(NC(=O)Cn2sc3ccccc3c2=O)cc1`, for which the max response, negative = inhibition is -0.282% (inactive).

For the molecule `CCCNC(=O)c1cc(C2CCCCN2S(=O)(=O)c2ccc(C#N)cc2)on1` (configuration not stated), the max response, negative = inhibition was 15.7% (inactive).

Turning to `COc1ccc(/C=C2\SC(=S)N(CCC(=O)N3CCOCC3)C2=O)cc1OC`, the max response, negative = inhibition was -14.3% (inactive).

Consider `COc1ccc2sc(-c3ccccc3OC)c(-c3ccc(OCCN4CCCC4)cc3)c2c1`, for which the max response, negative = inhibition was -83.2% (active).

`CCOCCC(=O)Nc1ccc2c(c1)c(=O)n(C)n2-c1ccc2ccccc2c1`: the max response, negative = inhibition is -26.6% (inactive).

As for `OCCN1CCN(c2ncnc3c2ncn3[C@H]2CN(Cc3ccco3)C[C@@H](CO)O2)CC1`, the max response, negative = inhibition is -7.83% (inactive).

`CC1(C(=O)NS(=O)(=O)c2ccc(Cl)cc2)CCN1C(=O)CC1CCCC1` (configuration not stated): the max response, negative = inhibition is -16% (inactive).

With `COc1ccc(NS(=O)(=O)c2ccc(Oc3c(C#N)cccc3C#N)cc2)cc1`, the max response, negative = inhibition is 0.938% (inactive).

Consider `CCOC(=O)[C@]12CCCC=C1N(Cc1cccc3ccccc13)C(=O)[C@H](CC(=O)NCC13CC4CC(CC(C4)C1)C3)C2`, for which the max response, negative = inhibition was -25.2% (inactive).

On to `COc1cccc(CNC(=O)[C@@H]2CCCN2C(=O)[C@@H]2CCCN2C(=O)c2ccccc2)c1`, for which the max response, negative = inhibition was -10.4% (inactive).

Consider `COc1ccc(CC(N)c2csc(NC(=O)Nc3ccc(C(C)C)cc3)n2)cc1` (configuration not stated), for which the max response, negative = inhibition is -12.1% (inactive).

On to `O=C(CSC1=Nc2ccccc2C2=NC(c3ccccc3)C(=O)N12)NCC1CCCO1` (configuration not stated), for which the max response, negative = inhibition was -66.9% (active).

As for `CCN1C(=O)[C@H]2[C@@H](c3ccccc3)N[C@]3(CCCN(Cc4ccc(C)cc4)C3=O)[C@H]2C1=O`, the max response, negative = inhibition is -7.93% (inactive).

Consider `O=C(NC1=NCCS1)c1ccc(Cl)s1`, for which the max response, negative = inhibition was -77% (active).

On to `COC(=O)Cc1c(O)ccn(Cc2cccc(C(F)(F)F)c2)c1=O`, for which the max response, negative = inhibition is -71.6% (active).

Regarding `CC(=O)Nc1ccc(OCC(O)CN2CCN(c3ccccc3Cl)CC2)cc1` (configuration not stated), the max response, negative = inhibition is -66.4% (active).

As for `CCOc1ccc(CN2CCN(Cc3ccc4cc(F)ccc4n3)CC2CCO)cc1` (configuration not stated), the max response, negative = inhibition is -27.2% (inactive).

In the case of `COC(=O)[C@@]12C[C@@H](CC(=O)NCCCCc3ccccc3)C(=O)N(CCc3ccc(OC)c(OC)c3)C1=CCC(C)(C)C2`, the max response, negative = inhibition is -7.78% (inactive).

As to `Cc1ccc(S(=O)(=O)N2CC3C(=O)C[C@@H](c4ccccc4Cl)N(S(=O)(=O)c4ccc(C)cc4)C3CC2c2ccccc2)cc1` (some centres not stated), the max response, negative = inhibition is 9.92% (inactive).

On to `O=C1c2cccc3cc(Br)cc(c23)C(=O)N1Nc1ccccc1`, for which the max response, negative = inhibition is -62.9% (active).

Turning to `CCC(C)NCCOCCOc1ccc(Br)cc1C` (configuration not stated), the max response, negative = inhibition was -71.5% (active).

For `Cc1ccnc(SC2CC(=O)N(c3ccccc3)C2=O)n1` (configuration not stated), the max response, negative = inhibition is -15.3% (inactive).

Regarding `FC(F)(F)c1ccccc1Cc1c(-c2ccccc2)nc2c3ccccc3ccn12`, the max response, negative = inhibition is -14.4% (inactive).

For `COc1cc(CNCCN(C)C)ccc1OCc1c(F)cccc1Cl`, the max response, negative = inhibition is -51.3% (active).

With `COc1ccc(C(CNC(=O)c2ccc(NS(=O)(=O)c3ccc(F)c(C)c3)cc2)N(C)C)cc1` (configuration not stated), the max response, negative = inhibition was -15.4% (inactive).

For the molecule `O=C(OCc1cn([C@@H]2C[C@H](c3ccc(Cl)cc3)N(Cc3cccs3)C[C@H]2O)nn1)c1ccccc1`, the max response, negative = inhibition was -15% (inactive).

On to `CCCCCNC(=O)C1C(=O)Nc2ccccc2C(=O)N1C(C)(C)C` (configuration not stated), for which the max response, negative = inhibition is -19.2% (inactive).

Turning to `COc1ccc(NC(=O)CSc2nnnn2-c2cccc(OC)c2)cc1`, the max response, negative = inhibition is 26.1% (inactive).

On to `Cc1cc(Br)cn2c(Cc3ccsc3)c(-c3ccc(C#N)cc3)nc12`, for which the max response, negative = inhibition is 3.93% (inactive).

Regarding `COc1ccc(NC(=O)C2Cc3c(-c4ccc5c(c4)OCO5)ccnc3O2)cn1` (configuration not stated), the max response, negative = inhibition was -19.8% (inactive).

In the case of `O=C(NCCOc1ccccc1)N1[C@H]2CC[C@@H]1C=C(c1ccc(F)cc1OCc1ccccc1)C2`, the max response, negative = inhibition is 56.5% (inactive).

As to `CCNC(=O)C1(C)CCCN1C(=O)c1ccc(N(C)C)cc1` (configuration not stated), the max response, negative = inhibition was 6.44% (inactive).

For `CN(Cc1ccccc1)C(=O)c1cccc(C(=O)N(C)Cc2ccccc2)c1`, the max response, negative = inhibition was -13% (inactive).

For `CCN(Cc1ccncc1)C(=S)Nc1ccccc1C`, the max response, negative = inhibition was 27.7% (inactive).

With `CCOc1c2ccc(C(=O)NCc3ccc4c(c3)OCO4)cc2nn1C`, the max response, negative = inhibition was 21.7% (inactive).

Regarding `CCOc1ccccc1NC(=O)Nc1cc(OC)ccc1OC`, the max response, negative = inhibition was -69.8% (active).

As for `CCn1c(O)c(N=NC(=O)c2cccc(S(=O)(=O)N3CCCCC3)c2)c2ccccc21`, the max response, negative = inhibition was 6.1% (inactive).

`Cc1cc2[nH]ncc2cc1NC(=S)NC(=O)c1ccccc1`: the max response, negative = inhibition was -53.9% (active).

Consider `C[C@@H]1CN([C@@H](C)CO)C(=O)c2cc(Br)cnc2O[C@@H]1CN(C)C(=O)C1CCCCC1`, for which the max response, negative = inhibition is 22.5% (inactive).

Regarding `CC1(C)NC(=O)N(CC(=O)Nc2ccc(-c3ccccc3)cc2)C1=O`, the max response, negative = inhibition was 16.4% (inactive).

On to `CCC(=O)N1CCC(C)(C(=O)Nc2cc(OC)c(OC)c(OC)c2)C1` (configuration not stated), for which the max response, negative = inhibition is 16.4% (inactive).

For `O=C(Cc1ccccc1)N/N=C/c1ccc(Cl)cc1Cl`, the max response, negative = inhibition is -15.7% (inactive).

As to `Cc1nc2c(OCc3ccc(Cl)cc3)cccn2c1N(C)Cc1cccs1`, the max response, negative = inhibition was -0.327% (inactive).

Consider `COc1ccc(C(CNC(=O)c2ccc(S(=O)(=O)Nc3ccccc3C)cc2)N2CCOCC2)cc1` (configuration not stated), for which the max response, negative = inhibition is -0.45% (inactive).

Take `CC1(Oc2ccc(Cl)cc2)CCN(Cc2csc3ccccc23)C1` (configuration not stated): the max response, negative = inhibition is -85.5% (active).

Turning to `O=C(c1ccc(CS(=O)Cc2ccccc2Cl)o1)N1CCN(c2ccccc2)CC1` (configuration not stated), the max response, negative = inhibition was 2.17% (inactive).

In the case of `CSc1ncccc1C(=O)NCC(c1ccco1)N1CCCCC1` (configuration not stated), the max response, negative = inhibition is 9.6% (inactive).

As to `Cc1cc(NC(=O)c2ccc(F)cc2)ccc1NC(=O)c1ccco1`, the max response, negative = inhibition is -99.6% (active).

In the case of `O=C(COc1cccc(-n2cnnn2)c1)NCCC1=CCCCC1`, the max response, negative = inhibition was -5.35% (inactive).

In the case of `CN1CCN(c2ccc3c(c2)OC[C@H](Cc2ccccc2)NS3(=O)=O)CC1`, the max response, negative = inhibition is -23% (inactive).

Turning to `COC(=O)c1ccc2c(c1)S(=O)(=O)NC2C` (configuration not stated), the max response, negative = inhibition was 18.4% (inactive).

The values above are taken from PubChem BioAssay AID652054 (National Center for Advancing Translational Sciences (NCATS), 2013).
